Where “and” joins values, the source holds several entries; their conditions need not be identical. Identical values can stand only once. Calls of active or inactive are those of the source. Unless noted, no rule for the calls is given here.

Here are results for 7 compounds from PubChem BioAssay.

The nature of experiment [1]: resazurin metabolic signal in HepG2 cells – cell-based, resazurin fluorescence, 24 h, PK04 Diversity Set, profiling panel (AID 1172). The conditions noted are these: HepG2 viability, higher = more signal.
Experiment [2] in a line: budding yeast growth changes without added modifier – OD600, strain BY4716, 24 h, basal condition, primary screen (AID 1173). As to conditions: S. cerevisiae BY4716 growth, OD600, 24 h; higher = more signal, called active from +8 up or from −8 down.
A short description of experiment [3]: viability profiling in MM1S myeloma cells – cell-based, resazurin fluorescence, basal, 24 h, PK04 Diversity Set, profiling panel (AID 1174).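 Also: MM1S multiple myeloma cell line.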 As to conditions: higher = more signal, called active from +8 up or from −8 down.
The target of experiment [4] is Dihydroorotate dehydrogenase (quinone), mitochondrial (Plasmodium falciparum (isolate 3D7)) (UniProt Q08210). The experiment in a line: inhibition of P. falciparum DHODH – biochemical, C-terminal His tag, absorbance 600 nm, primary screen (AID 1175).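 Also: recombinant parasite enzyme with a five histidine tag at its C terminus.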 As to conditions: PfDHODH enzyme, DCIP absorbance 600 nm; higher = more signal, called active from +8 up or from −8 down.

Experiment [5] can be described thus: inhibition of PAO1 biofilm formation – strain PAO1, LB-PBS medium, absorbance 600 nm, primary screen (AID 1176). As to conditions: P. aeruginosa PAO1 growth/biofilm, A600, 12 h; higher = more signal.
Experiment [6] is described as follows: growth modulation of vineyard yeast isolate – strain RM11-1a, OD600, basal, 24 h, primary screen (AID 1177).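 Also: cultures grown under basal conditions with no added stressor.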 As to conditions: S. cerevisiae RM11-1a growth, OD600, 24 h; higher = more signal, called active from +8 up or from −8 down.
Experiment [7] can be described thus: growth of efflux-deficient E. coli DRC39 – strain DRC39, OD650, 24 h, E. coli filamentation inducers, primary screen (AID 1178).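 Also: growth measured as culture turbidity by optical density at 650 nm.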 The conditions noted are these: E. coli DRC39 acrAB, higher = more signal, called active from +8 up or from −8 down.
Experiment [8] can be described thus: growth of efflux-deficient E. coli DRC39 – strain DRC39, OD650, 48 h, E. coli filamentation inducers, primary screen (AID 1179).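 Also: screen aims at cell division blockers that make cells filament.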 As to conditions: E. coli DRC39 delta-acrAB growth, higher = more signal, called active from +8 up or from −8 down.
The nature of experiment [9]: viability profiling in RPMI8226 myeloma cells – cell-based, resazurin fluorescence, basal, 24 h, PK04 Diversity Set, profiling panel (AID 1180).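 Also: RPMI8826 multiple myeloma cell line at 5000 cells per well.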 As to conditions: higher = more signal. (In general: The colour change of resazurin is a common sign of viable cells or microbes.)
Experiment [10] deals with E3 ubiquitin-protein ligase XIAP (Homo sapiens) (UniProt P98170). The experiment in a line: small molecules binding XIAP protein – biophysical, small-molecule microarray, fluorescence 635 nm, primary screen (AID 1181).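 Also: score merges 667 nm emission and signal to noise over triplicate slides.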 The conditions noted are these: higher = more signal.
In experiment [11] the test system is XIP peptide (Xip251-270) binding. As to the kind of experiment: XIP fragment 251-270 binding compounds – biochemical, small-molecule microarray, fluorescence 635/667 nm, 0.1 µg/mL protein, primary screen (AID 1182). As to conditions: fluorescent protein binding, 635 nm, higher = more signal, called active from +8 up or from −8 down.
The test system of experiment [12] is XIP peptide (Xip251-270). As to the kind of experiment: compounds binding XIP fragment 251-270 – biochemical, small-molecule microarray, fluorescence 635/667 nm, 0.5 µg/mL protein, primary screen (AID 1183). The conditions noted are these: fluorescence 635 nm, higher = more signal.
Experiment [13] is described as follows: blood-stage malaria parasite viability loss – strain 3D7, DAPI fluorescence, 100 nL, primary screen (AID 1184).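 Also: parasites grown inside human red blood cells in medium with human serum.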 As to conditions: P. falciparum 3D7 growth, 3 d, higher = more signal.
Experiment [14] addresses Homeobox protein Hox-A13 (Mus musculus) (UniProt Q62424). As to the kind of experiment: disruptors of Hoxa13 oligonucleotide interaction – biochemical, fluorescence polarization, labeled oligonucleotide, primary screen (AID 1185). As to conditions: Hoxa13:DNA binding, 15 min, higher = more signal, called active from +8 up or from −8 down.
The nature of experiment [15]: blockers of DNA damage checkpoint Chk1 activation – imaging, HeLa, hydroxyurea, phospho-Chk1 antibody, percent positive cells, primary screen (AID 1186). The conditions noted are these: hydroxyurea-induced phospho-Chk1 immunofluorescence imaging, higher = more signal.
Experiment [16] in a line: blockers of DNA damage checkpoint Chk1 activation – imaging, HeLa, hydroxyurea, phospho-Chk1 nuclear intensity, primary screen (AID 1187). The conditions noted are these: hydroxyurea-induced phospho-Chk1 immunofluorescence imaging, higher = more signal.

Homeobox protein Hox-A13 (Mus musculus), sequence (Q62424 whole entry, looked up): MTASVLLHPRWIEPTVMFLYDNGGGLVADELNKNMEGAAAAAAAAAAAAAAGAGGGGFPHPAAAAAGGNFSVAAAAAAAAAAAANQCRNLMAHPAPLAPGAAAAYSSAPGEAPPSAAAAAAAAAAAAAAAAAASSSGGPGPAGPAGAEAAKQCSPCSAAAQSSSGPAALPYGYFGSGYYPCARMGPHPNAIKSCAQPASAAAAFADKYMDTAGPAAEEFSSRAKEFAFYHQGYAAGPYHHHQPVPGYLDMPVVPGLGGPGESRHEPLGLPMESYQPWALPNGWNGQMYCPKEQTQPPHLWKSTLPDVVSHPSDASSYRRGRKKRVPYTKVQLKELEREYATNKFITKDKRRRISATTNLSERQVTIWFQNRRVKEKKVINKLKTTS
E3 ubiquitin-protein ligase XIAP (Homo sapiens), sequence (P98170 whole entry, looked up, the tested form may be a part): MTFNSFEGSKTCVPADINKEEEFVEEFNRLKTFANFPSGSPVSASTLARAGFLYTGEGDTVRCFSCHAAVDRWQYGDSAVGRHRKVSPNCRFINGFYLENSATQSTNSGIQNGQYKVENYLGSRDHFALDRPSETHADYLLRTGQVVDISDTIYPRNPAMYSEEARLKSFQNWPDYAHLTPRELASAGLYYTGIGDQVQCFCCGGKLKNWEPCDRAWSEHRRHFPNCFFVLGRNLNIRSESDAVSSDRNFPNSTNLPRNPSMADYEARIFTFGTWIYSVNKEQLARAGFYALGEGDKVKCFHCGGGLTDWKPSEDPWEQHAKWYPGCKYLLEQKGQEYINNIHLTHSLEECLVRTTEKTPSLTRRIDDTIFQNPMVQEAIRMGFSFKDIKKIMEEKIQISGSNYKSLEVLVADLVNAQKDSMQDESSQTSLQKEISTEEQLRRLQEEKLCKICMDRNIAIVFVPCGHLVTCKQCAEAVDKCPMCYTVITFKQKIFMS
Dihydroorotate dehydrogenase (quinone), mitochondrial (Plasmodium falciparum (isolate 3D7)), sequence (Q08210 whole entry, looked up): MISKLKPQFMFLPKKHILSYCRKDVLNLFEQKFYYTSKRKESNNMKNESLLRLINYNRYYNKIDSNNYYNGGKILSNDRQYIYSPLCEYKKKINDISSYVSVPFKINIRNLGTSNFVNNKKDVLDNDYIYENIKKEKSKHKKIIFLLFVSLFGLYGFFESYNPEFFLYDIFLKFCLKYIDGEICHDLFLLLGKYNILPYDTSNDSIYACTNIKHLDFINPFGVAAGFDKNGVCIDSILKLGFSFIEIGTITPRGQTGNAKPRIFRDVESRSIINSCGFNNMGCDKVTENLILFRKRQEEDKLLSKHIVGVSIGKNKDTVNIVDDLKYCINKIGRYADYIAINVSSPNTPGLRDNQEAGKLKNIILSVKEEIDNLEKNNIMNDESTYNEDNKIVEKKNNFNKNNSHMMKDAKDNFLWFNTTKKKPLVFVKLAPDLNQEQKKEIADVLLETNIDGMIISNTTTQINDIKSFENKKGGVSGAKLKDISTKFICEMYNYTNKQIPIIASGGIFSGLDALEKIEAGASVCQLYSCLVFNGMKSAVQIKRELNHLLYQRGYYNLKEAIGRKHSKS

As to `C=CCN(C(=O)C(c1cccs1)N(C(=O)/C=C\C(=O)O)c1ccc(CCO)cc1)c1ccc(OC)cc1` (configuration not stated), the z-score in experiment [1] was 0.495 and -0.158; in [2], -1.66 (inactive) and -1.5 (inactive); in [3], 0.777 (inactive) and 0.249 (inactive); in [5], 0.413 (inactive) and -0.497 (inactive); in [6] it was -0.405 (inactive) and 0.127 (inactive); in [7], 1 (inactive) and 0.244 (inactive). The z-score in [8] was 0.78 (inactive) and 0.864 (inactive); in experiment [9], 0.32 and 0.335; in experiment [13], -0.142 and -0.395; in [14], -0.698 (inactive) and -0.535 (inactive); in experiment [15], -0.157 (inactive) and 0.581 (inactive); in experiment [16], 0.686 (inactive) and 0.548 (inactive). The composite z-score in experiment [4] is -1.09 (inactive) and -4.45 (inactive); in experiment [10], 0.184 and 0.284; in experiment [11] it was -0.104 (inactive) and -0.169 (inactive); in experiment [12], -0.0376 and -1.95.

Turning to `C=CCN(C(=O)C1N(C(C)(C)CO)C(=O)C2C(C(=O)O)C3C=CC21O3)C(C)(C)C` (configuration not stated), the z-score is -0.724 and -0.381 in [1]; 1 (inactive) and 0.053 (inactive) in [2]; -0.638 (inactive) and 0.113 (inactive) in experiment [3]; -0.456 (inactive) and 0.109 (inactive) in [5]; 1.16 (inactive) and 1.25 (inactive) in experiment [6]; -0.706 (inactive) and 0.32 (inactive) in experiment [7]. Moreover, the z-score is -0.687 (inactive) and 0.356 (inactive) in [8]; -0.319 and -0.0012 in experiment [9]; 0.214 and -0.208 in [13]; -1.11 (inactive) and 0.241 (inactive) in [14]; -0.518 (inactive) and 1.17 (inactive) in [15]; -0.112 (inactive) and 0.674 (inactive) in experiment [16]. For the same compound, the composite z-score in experiment [4] was 1.3 (inactive) and -0.307 (inactive); in [10] it was -0.326 and -0.212; in experiment [11] it was -0.651 (inactive) and 0.11 (inactive); in experiment [12], -0.901 and -0.924.

Consider `C=CCN(CCCCC)C(=O)C(c1cccs1)N(CCOCCO)C(=O)/C=C\C(=O)O` (configuration not stated), for which the z-score in experiment [1] is -0.925 and -0.111; in experiment [2], -0.397 (inactive) and -0.258 (inactive); in [3], -0.223 (inactive) and 0.149 (inactive); in experiment [5] it was 0.0126 (inactive) and -0.401 (inactive); in experiment [6], -1.37 (inactive) and -1.48 (inactive); in experiment [7], -0.388 (inactive) and 0.106 (inactive). The z-score in experiment [8] is 0.526 (inactive) and 0.855 (inactive); in [9] it was 0.096 and -0.165; in experiment [13] it was -0.102 and -0.0618; in experiment [14] it was -0.478 (inactive) and -0.603 (inactive); in experiment [15] it was -0.0506 (inactive) and -0.514 (inactive); in experiment [16], 0.425 (inactive) and 0.965 (inactive). In addition, the composite z-score in experiment [4] is -1.15 (inactive) and -1.27 (inactive); in experiment [10] it was 0.548 and -0.0273; in [11], -0.44 (inactive) and -0.841 (inactive); in experiment [12] it was -0.265 and -0.343.

`C=C[C@H](OC)[C@@H](O)c1ccc(O)c(F)c1`: the z-score is -0.463 and 0.413 in experiment [1]; -2.28 (inactive) and -3.3 (inactive) in [2]; -0.74 (inactive) and 0.169 (inactive) in experiment [3]; 0.614 (inactive) and 0.45 (inactive) in experiment [5]; -0.684 (inactive) and -0.0772 (inactive) in [6]; 0.136 (inactive) and 1.2 (inactive) in experiment [7]. Also, the z-score in experiment [8] is 0.0056 (inactive) and 1 (inactive); in experiment [9] it was -0.792 and 0.496; in [13], 1.66 and 0.778; in experiment [14] it was 0.0518 (inactive) and 0.0165 (inactive); in experiment [15] it was -0.0834 (inactive) and -0.834 (inactive); in experiment [16], -0.132 (inactive) and -0.265 (inactive). The composite z-score was -0.697 (inactive) and -0.991 (inactive) in experiment [4]; -0.283 and -0.107 in experiment [10]; 0.406 (inactive) and -0.397 (inactive) in experiment [11]; 0.563 and 0.0248 in experiment [12].

Take `C=CCN(C(=O)C1N(CCOCCO)C(=O)C2C(C(=O)O)C3C=CC21O3)C(C)(C)C` (configuration not stated): the z-score in experiment [1] was 0.0542 and -0.741; in experiment [2], -0.0565 (inactive) and 0.494 (inactive); in experiment [3], -0.2 (inactive) and -1.16 (inactive); in experiment [5] it was -0.0558 (inactive) and 0.578 (inactive); in experiment [6], -0.0478 (inactive) and -0.166 (inactive); in experiment [7], -0.335 (inactive) and -0.685 (inactive). Further, the z-score in experiment [8] is -0.664 (inactive) and -0.923 (inactive); in experiment [9], -0.244 and -1.69; in experiment [13] it was -0.283 and -0.145; in experiment [14], -1.32 (inactive) and -0.575 (inactive); in experiment [15] it was -0.262 (inactive) and -0.147 (inactive); in experiment [16], -0.47 (inactive) and 0.312 (inactive). The composite z-score in [4] is 0.256 (inactive) and 1.36 (inactive); in experiment [10], 0.0009 and -0.0369; in experiment [11] it was -0.348 (inactive) and -0.346 (inactive); in experiment [12], 0.102 and -0.294.

Regarding `CCOC(=O)C[C@H]1[C@H](OC(=O)c2ccccc2-c2ccccc2)[C@@H](NC(=O)c2ccccc2)c2cc(OCCCO)ccc2N1C(=O)c1ccc2ccccc2n1`, the z-score in experiment [1] was 0.578 and -0.48; in [2], -0.602 (inactive) and 1.01 (inactive); in [3] it was 0.602 (inactive) and -0.924 (inactive); in experiment [5] it was -0.152 (inactive) and 0.432 (inactive); in experiment [6] it was -0.26 (inactive) and -0.698 (inactive); in [7], 1.39 (inactive) and -0.851 (inactive). The z-score in experiment [8] was 0.845 (inactive) and -0.687 (inactive); in [9], -0.236 and -0.847; in experiment [13] it was -0.345 and 0.0894; in [14] it was -3.24 (inactive) and -1.56 (inactive); in [15], 0.105 (inactive) and -0.0471 (inactive); in [16], 0.118 (inactive) and -0.0805 (inactive). In addition, the composite z-score in experiment [4] is 0.139 (inactive) and -0.264 (inactive); in experiment [10], -0.227 and 0.0451; in [11], -0.196 (inactive) and 0.367 (inactive); in experiment [12], -0.0343 and 0.393.

With `C[N+](C)(C)CCCCNC(=O)[C@H]1C[C@H]2C(=O)N[C@@H](CCCC[N+](C)(C)C)C(=O)N2[C@H]1c1ccc(O)cc1`, the z-score in experiment [1] was -0.168 and 0.0318; in [2], 0.889 (inactive) and 0.811 (inactive); in experiment [3], -0.531 (inactive) and -0.416 (inactive); in experiment [5] it was 0.227 (inactive) and 2.5 (inactive); in [6], 0.659 (inactive) and 0.409 (inactive); in experiment [7] it was 0.0769 (inactive) and -0.869 (inactive). For the same compound, the z-score in experiment [8] is 0.0835 (inactive) and -1.41 (inactive); in experiment [9], -0.891 and -1.06; in [13], 0.952 and -1.12; in experiment [14] it was -0.497 (inactive) and 1.22 (inactive); in [15], 0.487 (inactive) and -0.868 (inactive); in [16] it was 0.605 (inactive) and -0.687 (inactive). Also, the composite z-score in experiment [4] was -29.8 (active) and -29.4 (active); in [10], 0.104 and 0.0015; in experiment [11] it was 1.52 (inactive) and 1.25 (inactive); in [12], 0.761 and 0.892.
